# Of roughly 8,800 targets only a part is listed; those with a hit were picked by preference. About 0.5% of all pairs of compound and target were hits. A number with no mark means an inactive call.
# Tests used:
# Test in all cases: log2 fold change, soluble protein after heating vs DMSO (PISA); higher = thermal stabilisation; K562 lysate, 10 uM; active = over 0.2 and 3.5 SD of the protein, either way, in both replicates (recomputed)
# vemurafenib = compound: CCCS(=O)(=O)Nc1ccc(F)c(C(=O)c2c[nH]c3ncc(-c4ccc(Cl)cc4)cc23)c1F [vemurafenib]
# Summary of the method: (§1)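 Quantification was by TMTpro 16plex LC-MS/MS with equalised channel sums, applied to the supernatant after 21,000xg for 90 min. Samples were crude K562 extract at 1 mg/mL protein in PBS pH 7.4 with 1 mM MgCl2, treated with 10 μM compound for 30 min, heated for 3 min across 48°C-58°C, pooled and brought to 0.5% NP-40 at 4°C. Values are log-two fold changes in thermal stability relative to solvent controls, from duplicates.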
# [1] = compound: CCCS(=O)(=O)Nc1ccc(F)c(C(=O)c2c[nH]c3ncc(Cl)cc23)c1F
# Summary of the method: as §1
# barasertib = compound: CCN(CCCOc1ccc2c(Nc3cc(CC(=O)Nc4cccc(F)c4)[nH]n3)ncnc2c1)CCOP(=O)(O)O [barasertib]
# Summary of the method: as §1
# [2] = compound: CC[C@@H]1C(=O)N(C)c2cnc(Nc3ccc(C(=O)NC4CCN(C)CC4)cc3OC)nc2N1C1CCCC1
# Summary of the method: as §1
# volasertib = compound: CC[C@@H]1C(=O)N(C)c2cnc(Nc3ccc(C(=O)N[C@H]4CC[C@H](N5CCN(CC6CC6)CC5)CC4)cc3OC)nc2N1C(C)C [volasertib]
# Summary of the method: as §1
# [3] = compound: CCn1c(C(=O)N(C2CC2)C2CC2)cc2c3c(ncn3C)c(Nc3cc(C)n(C)n3)nc21
# Summary of the method: as §1
# [4] = compound: CCn1cc(-c2ccnc3[nH]c(-c4cccc(CN(C)C)c4)cc23)c(-c2ccc(NC(=O)N(C)C)cc2)n1
# Summary of the method: as §1
# [5] = compound: CN1CCC(CNc2ccc3ncc(-c4cccc(OC(F)(F)F)c4)n3n2)CC1
# Summary of the method: as §1
# saracatinib = compound: CN1CCN(CCOc2cc(OC3CCOCC3)c3c(Nc4c(Cl)ccc5c4OCO5)ncnc3c2)CC1 [saracatinib]
# Summary of the method: as §1
# sotrastaurin = compound: CN1CCN(c2nc(C3=C(c4c[nH]c5ccccc45)C(=O)NC3=O)c3ccccc3n2)CC1 [sotrastaurin]
# Summary of the method: as §1
# UniProt P35573, sequence (P35573 whole entry, looked up): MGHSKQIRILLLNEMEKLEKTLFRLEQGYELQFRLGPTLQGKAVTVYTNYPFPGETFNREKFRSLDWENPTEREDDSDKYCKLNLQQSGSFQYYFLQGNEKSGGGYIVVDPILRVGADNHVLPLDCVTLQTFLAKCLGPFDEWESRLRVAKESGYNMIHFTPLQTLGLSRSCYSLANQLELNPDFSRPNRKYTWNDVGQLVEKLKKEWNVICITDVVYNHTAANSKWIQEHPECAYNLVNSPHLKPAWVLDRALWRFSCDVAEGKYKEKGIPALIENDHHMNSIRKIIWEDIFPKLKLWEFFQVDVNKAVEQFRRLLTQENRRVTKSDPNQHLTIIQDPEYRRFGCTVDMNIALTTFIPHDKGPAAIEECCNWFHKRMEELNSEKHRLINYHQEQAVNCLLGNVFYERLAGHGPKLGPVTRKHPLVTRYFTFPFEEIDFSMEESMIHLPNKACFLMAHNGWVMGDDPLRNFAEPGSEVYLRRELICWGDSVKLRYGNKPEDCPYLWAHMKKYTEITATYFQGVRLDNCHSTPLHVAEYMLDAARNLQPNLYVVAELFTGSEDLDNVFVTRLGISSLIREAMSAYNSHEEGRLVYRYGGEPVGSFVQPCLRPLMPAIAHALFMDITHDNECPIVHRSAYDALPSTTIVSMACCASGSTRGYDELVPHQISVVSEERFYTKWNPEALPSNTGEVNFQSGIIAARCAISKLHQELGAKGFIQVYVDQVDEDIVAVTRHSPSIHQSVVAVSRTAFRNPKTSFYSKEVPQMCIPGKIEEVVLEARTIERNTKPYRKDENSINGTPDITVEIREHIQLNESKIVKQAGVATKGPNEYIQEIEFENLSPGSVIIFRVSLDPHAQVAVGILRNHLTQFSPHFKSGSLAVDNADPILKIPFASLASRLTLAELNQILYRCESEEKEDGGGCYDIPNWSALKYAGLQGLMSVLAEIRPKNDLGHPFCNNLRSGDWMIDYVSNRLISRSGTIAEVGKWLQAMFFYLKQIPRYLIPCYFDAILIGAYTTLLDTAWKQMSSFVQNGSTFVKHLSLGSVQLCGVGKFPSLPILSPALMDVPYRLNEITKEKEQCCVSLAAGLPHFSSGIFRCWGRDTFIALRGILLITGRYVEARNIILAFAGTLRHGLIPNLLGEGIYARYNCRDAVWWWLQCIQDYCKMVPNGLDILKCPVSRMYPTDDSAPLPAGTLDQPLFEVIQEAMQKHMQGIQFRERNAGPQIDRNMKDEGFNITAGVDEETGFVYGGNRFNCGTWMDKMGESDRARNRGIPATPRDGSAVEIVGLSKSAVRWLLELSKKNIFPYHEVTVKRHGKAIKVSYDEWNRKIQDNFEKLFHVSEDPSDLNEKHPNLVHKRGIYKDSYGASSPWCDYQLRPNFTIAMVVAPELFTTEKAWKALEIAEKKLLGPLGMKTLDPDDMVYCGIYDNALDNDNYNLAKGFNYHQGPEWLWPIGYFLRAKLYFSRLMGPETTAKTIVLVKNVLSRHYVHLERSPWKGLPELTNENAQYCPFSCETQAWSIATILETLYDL
# UniProt P08758, sequence (P08758 whole entry, looked up): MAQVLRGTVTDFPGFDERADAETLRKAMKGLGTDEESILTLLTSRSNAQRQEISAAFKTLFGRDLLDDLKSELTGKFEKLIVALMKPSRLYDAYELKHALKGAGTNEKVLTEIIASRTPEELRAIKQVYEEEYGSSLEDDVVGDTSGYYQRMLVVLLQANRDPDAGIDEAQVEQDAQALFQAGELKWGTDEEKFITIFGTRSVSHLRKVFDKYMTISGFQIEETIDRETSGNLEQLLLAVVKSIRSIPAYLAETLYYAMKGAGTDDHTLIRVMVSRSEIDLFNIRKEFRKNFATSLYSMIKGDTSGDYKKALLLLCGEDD
# UniProt Q3SY69, sequence (Q3SY69 whole entry, looked up): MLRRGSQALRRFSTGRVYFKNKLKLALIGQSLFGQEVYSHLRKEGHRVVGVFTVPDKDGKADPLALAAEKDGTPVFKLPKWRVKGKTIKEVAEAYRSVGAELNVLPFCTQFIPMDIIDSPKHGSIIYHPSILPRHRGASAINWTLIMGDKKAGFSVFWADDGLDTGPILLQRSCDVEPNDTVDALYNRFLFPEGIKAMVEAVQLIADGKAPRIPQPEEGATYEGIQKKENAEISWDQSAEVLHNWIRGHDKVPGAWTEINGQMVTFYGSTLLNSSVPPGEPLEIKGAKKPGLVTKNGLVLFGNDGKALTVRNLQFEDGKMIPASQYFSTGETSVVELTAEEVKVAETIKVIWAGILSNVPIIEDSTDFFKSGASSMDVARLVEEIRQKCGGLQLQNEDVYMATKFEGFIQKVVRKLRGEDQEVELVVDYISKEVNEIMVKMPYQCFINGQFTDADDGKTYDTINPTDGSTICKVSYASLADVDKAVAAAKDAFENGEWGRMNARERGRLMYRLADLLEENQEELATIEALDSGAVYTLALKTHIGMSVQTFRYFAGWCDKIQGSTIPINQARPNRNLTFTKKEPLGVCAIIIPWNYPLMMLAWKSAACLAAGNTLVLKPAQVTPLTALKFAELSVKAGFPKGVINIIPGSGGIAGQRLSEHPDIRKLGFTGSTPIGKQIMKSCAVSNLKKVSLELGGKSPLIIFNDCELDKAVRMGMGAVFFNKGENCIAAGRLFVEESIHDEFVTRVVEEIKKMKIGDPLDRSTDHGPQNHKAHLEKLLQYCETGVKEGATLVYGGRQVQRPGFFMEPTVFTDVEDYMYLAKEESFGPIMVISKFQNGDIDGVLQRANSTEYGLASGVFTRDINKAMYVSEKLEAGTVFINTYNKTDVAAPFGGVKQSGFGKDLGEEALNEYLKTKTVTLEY
# UniProt O15440, sequence (O15440 whole entry, looked up): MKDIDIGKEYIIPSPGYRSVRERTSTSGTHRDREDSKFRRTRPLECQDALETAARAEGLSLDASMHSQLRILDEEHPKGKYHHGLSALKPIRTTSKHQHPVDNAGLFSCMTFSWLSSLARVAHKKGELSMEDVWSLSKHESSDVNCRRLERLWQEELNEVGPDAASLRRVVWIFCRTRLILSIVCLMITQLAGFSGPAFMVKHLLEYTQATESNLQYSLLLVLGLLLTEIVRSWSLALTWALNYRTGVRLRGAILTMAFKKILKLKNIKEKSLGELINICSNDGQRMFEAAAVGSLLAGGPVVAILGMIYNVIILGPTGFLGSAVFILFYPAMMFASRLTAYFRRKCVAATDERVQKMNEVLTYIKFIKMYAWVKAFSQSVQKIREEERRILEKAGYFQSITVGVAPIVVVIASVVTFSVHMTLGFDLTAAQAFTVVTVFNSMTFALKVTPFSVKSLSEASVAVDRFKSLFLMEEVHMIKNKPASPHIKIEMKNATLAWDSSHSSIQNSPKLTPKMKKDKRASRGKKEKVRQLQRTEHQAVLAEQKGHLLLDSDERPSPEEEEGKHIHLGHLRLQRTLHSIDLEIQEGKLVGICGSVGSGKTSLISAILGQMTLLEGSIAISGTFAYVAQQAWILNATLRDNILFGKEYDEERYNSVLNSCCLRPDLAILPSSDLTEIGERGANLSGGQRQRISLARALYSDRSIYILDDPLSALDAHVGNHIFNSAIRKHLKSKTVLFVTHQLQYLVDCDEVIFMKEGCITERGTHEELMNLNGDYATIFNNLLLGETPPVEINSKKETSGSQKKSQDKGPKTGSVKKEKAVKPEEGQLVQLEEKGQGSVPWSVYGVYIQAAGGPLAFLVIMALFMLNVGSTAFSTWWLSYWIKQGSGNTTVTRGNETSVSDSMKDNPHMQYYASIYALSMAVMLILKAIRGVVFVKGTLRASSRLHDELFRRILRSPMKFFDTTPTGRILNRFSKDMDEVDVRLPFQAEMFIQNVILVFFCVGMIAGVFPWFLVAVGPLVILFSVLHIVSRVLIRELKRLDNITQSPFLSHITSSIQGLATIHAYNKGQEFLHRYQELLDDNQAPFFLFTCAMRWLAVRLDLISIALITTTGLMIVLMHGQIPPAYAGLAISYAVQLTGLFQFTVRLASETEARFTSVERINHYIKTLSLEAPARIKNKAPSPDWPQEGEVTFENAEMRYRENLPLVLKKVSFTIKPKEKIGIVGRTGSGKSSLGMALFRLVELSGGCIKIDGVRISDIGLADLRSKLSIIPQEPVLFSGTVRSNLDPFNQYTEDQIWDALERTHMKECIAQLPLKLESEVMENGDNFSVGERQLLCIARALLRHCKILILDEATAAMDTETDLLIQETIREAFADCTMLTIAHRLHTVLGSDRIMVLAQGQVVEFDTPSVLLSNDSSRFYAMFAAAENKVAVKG
# UniProt P04083, sequence (P04083 whole entry, looked up): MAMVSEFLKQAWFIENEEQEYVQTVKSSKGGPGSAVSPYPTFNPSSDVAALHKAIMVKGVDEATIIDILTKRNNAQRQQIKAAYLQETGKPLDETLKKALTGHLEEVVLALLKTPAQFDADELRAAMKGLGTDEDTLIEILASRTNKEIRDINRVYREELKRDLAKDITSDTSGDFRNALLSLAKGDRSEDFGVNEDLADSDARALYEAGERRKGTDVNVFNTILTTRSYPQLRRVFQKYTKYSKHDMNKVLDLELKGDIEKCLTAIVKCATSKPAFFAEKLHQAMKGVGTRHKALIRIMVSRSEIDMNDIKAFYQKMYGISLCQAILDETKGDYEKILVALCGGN
# UniProt P39687, sequence (P39687 whole entry, looked up): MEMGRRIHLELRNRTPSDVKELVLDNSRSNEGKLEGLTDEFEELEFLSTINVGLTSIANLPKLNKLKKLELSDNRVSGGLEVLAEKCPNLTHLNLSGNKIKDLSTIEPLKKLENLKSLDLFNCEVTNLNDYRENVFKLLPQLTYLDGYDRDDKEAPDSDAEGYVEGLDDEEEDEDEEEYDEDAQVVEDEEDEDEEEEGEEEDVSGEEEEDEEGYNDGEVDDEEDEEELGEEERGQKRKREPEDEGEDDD
# UniProt Q9NXU5, sequence (Q9NXU5 whole entry, looked up): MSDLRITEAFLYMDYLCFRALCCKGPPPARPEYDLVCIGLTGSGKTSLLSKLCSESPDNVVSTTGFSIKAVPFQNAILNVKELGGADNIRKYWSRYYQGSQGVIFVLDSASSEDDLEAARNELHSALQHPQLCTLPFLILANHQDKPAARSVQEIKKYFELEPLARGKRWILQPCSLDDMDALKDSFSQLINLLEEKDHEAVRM
Target,log2 fold change (vemurafenib),log2 fold change [1],log2 fold change (barasertib),log2 fold change [2],log2 fold change (volasertib),log2 fold change [3],log2 fold change [4],log2 fold change [5],log2 fold change (saracatinib),log2 fold change (sotrastaurin)
AMMECR1 (UniProt Q9Y4X0),0.067,0,0.008,-0.019,-0.03,-0.026,-0.012,0.032,0,0.008
AGL (UniProt P35573),-0.014,0.002,-0.015,-0.063,-0.058,0.013,0.131,-0.083,0.013,0.049
ARL15 (UniProt Q9NXU5),-0.057,-0.019,0.002,-0.082,-0.009,0.035,0.765 (active),-0.119,-0.01,0.049
ABCC5 (UniProt O15440),-0.603 (active),-0.001,-0.034,-0.067,-0.136,0.145,-0.137,-0.022,0.013,0.018
ALDH2 (UniProt P05091),-0.083,0.011,-0.012,-0.012,-0.017,-0.011,0.007,-0.009,0.012,0
AGPS (UniProt O00116),0.028,0.008,-0.021,0.06,0.011,0.025,-0.082,0.012,-0.009,-0.016
ACTG1 (UniProt I3L4N8),0.131,-0.062,0.218,-0.208,-0.006,-0.384,0.94,-0.091,-0.002,0.001
ASPH (UniProt Q12797),0.009,0.009,-0.001,0.03,0.002,-0.018,0.011,-0.024,0.055,0.01
ACIN1 (UniProt E7EQT4),-0.057,0.026,-0.021,-0.011,0.045,0.048,-0.321,0.127,-0.016,0.047
ANXA11 (UniProt P50995),0.02,-0.013,0.002,0.024,-0.031,0.044,-0.049,-0.01,-0.009,-0.017
ALDH1A1 (UniProt P00352),-0.027,0.001,-0.014,-0.016,-0.005,-0.052,0.051,-0.09,0.272,0.001
ARHGAP21 (UniProt Q5T5U3),0.107,0.073,0.061,-0.01,-0.027,0.037,0.043,-0.202,0.034,0.023
ARMC6 (UniProt Q6NXE6),-0.053,0.02,0.071,-0.136,-0.056,0.019,0.002,-0.035,0.013,0.019
ARHGEF1 (UniProt M0QZR4),0.014,0.004,0.023,-0.025,-0.041,0.014,-0.08,0.013,0.009,0.018
ALDH6A1 (UniProt Q02252),0.055,0.027,0.043,-0.009,-0.025,0.015,-0.111,0.022,-0.324 (active),-0.082
ABL2 (UniProt P42684),0.233,0.222,-0.002,0.11,-0.05,0.009,0.039,-0.128,0.254,-0.02
ARFGAP1 (UniProt Q8N6T3),0.063,-0.01,0.225,0.204,-0.02,0.171,0.001,0.029,0.056,-0.07
ALG8 (UniProt Q9BVK2),-0.038,-0.013,0,-0.084,0.034,0.045,-0.316 (active),0.001,0.005,0.038
ANXA5 (UniProt P08758),-0.034,-0.011,0.003,-0.073,-0.001,0.059,0.022,-0.064,-0.008,0.024
ANXA1 (UniProt P04083),-0.007,-0.027,-0.038,-0.022,-0.011,0.008,0.028,0.049,-0.019,0.017
ARL1 (UniProt P40616),0.046,0.007,-0.031,0.03,-0.066,-0.04,-0.101,-0.005,-0.005,0.042
AKT1 (UniProt P31749),0.071,0.011,-0.023,-0.019,-0.026,-0.031,-0.068,0.055,0.055,0.051
APOB (UniProt P04114),-0.006,0.039,0.03,-0.009,0.026,-0.189,-0.224 (active),0.092,0.029,0.024
AMDHD2 isoform 3 (UniProt Q9Y303),0.009,0.019,-0.021,0.003,0.015,-0.024,-0.031,0.005,-0.007,0.019
ANP32A (UniProt P39687),-0.025,0.052,-0.007,-0.011,0.006,-0.008,-0.085,0.062,-0.033,-0.002
ALDH1L2 (UniProt Q3SY69),-0.084,-0.026,0.002,-0.006,-0.045,0.007,-0.089,-0.014,-0.002,0.013
ACAT1 (UniProt P24752),0,-0.016,0.006,0.033,0.019,0.003,-0.038,-0.006,0.011,0.007
ANKRD54 (UniProt Q6NXT1),-0.031,0.053,-0.026,0.021,0.006,-0.005,0.004,0.011,-0.004,0.001

# — the supplement of paper PMC10849652
